# Reference: PubChem BioAssay AID1964107 (National Center for Advancing Translational Sciences (NCATS), 2024)
# Among all 31,000 compounds or so, about 360 (1.2%) were called active. Not shown: some 8% with an inconclusive outcome. Many of the other results were omitted from the sample, so actives are more common in it than they were. A number with no mark means an inactive call. The call rests on the fitted dose curve.
# Molecular target: Polyprotein P1234 (Chikungunya virus (strain S27-African prototype)) (UniProt Q8JUX6)
# Sequence (Q8JUX6 whole entry, looked up): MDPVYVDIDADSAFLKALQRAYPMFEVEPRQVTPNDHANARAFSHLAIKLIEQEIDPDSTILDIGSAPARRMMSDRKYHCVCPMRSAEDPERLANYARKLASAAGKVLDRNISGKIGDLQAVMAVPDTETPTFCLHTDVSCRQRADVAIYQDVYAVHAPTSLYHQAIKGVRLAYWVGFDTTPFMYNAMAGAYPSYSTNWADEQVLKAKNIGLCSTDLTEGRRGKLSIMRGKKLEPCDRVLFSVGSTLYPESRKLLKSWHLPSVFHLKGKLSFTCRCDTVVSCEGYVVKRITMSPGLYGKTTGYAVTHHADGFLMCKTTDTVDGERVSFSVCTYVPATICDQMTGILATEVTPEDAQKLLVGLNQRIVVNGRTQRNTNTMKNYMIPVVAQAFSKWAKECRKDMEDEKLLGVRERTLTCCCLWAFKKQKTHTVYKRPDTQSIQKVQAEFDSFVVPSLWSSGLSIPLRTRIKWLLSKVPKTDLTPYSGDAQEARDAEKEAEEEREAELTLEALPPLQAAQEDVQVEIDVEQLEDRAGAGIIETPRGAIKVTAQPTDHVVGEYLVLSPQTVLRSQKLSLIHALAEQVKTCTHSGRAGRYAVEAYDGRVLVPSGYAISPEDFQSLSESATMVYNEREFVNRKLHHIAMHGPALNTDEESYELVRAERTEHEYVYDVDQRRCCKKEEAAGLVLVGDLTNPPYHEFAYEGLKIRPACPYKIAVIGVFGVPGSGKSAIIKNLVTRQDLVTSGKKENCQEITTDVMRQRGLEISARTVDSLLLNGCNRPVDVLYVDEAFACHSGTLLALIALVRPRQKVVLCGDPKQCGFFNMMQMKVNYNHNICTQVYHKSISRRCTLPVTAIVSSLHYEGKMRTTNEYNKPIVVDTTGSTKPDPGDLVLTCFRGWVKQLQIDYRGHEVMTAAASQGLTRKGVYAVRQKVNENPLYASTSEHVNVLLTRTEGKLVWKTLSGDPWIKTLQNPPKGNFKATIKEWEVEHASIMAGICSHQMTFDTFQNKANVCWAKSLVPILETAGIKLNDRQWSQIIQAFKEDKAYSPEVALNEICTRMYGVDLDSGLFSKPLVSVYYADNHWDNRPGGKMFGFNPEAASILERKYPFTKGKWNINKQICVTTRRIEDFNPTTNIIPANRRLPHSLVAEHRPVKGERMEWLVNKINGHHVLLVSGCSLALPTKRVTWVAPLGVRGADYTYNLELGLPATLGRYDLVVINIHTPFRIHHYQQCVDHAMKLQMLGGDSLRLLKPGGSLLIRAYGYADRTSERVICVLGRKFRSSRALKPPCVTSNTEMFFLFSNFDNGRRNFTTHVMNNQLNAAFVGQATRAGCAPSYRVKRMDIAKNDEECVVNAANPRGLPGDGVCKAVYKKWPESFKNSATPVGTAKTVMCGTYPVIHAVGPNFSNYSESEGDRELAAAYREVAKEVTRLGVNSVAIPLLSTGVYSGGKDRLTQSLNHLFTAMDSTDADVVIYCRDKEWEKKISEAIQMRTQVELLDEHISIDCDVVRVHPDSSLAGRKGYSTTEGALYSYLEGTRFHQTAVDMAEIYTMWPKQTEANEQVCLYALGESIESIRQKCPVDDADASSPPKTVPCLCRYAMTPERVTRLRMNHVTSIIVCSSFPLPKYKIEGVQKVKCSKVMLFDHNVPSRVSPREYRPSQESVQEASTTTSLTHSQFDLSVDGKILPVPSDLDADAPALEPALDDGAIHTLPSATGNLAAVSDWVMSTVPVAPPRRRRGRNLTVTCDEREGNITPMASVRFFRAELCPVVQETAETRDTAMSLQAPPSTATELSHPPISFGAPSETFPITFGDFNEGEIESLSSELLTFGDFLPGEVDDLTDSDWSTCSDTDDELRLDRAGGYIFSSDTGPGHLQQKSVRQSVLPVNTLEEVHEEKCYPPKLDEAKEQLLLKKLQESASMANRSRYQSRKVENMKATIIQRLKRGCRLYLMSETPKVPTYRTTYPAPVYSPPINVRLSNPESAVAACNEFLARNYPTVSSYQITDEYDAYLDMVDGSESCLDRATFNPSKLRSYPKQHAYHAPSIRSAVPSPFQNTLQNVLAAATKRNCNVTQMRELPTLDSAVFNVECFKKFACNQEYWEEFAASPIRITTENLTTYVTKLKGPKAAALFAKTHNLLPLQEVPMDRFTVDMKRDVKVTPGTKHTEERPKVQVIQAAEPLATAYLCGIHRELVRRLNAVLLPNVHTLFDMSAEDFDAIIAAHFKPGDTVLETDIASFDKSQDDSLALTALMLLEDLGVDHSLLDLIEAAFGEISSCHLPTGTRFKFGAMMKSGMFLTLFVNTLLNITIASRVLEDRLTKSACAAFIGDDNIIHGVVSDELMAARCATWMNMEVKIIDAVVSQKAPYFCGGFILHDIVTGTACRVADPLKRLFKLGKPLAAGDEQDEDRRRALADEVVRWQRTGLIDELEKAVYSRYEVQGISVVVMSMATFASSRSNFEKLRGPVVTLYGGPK
# Assay: Primary qHTS for inhibitors of NSP2Pro chikungunya virus (CHIKV); further: nearly all actives have a fitted effect of over 60% in size
# Conditions: FRET peptide cleavage, fluorescence 1 h; series mostly up to 24.9 µM; activity change, negative = inhibition: at the top concentration
# Excerpt: PI: Natalia J. Martinez Ph.D. National Center for Advancing Translational Sciences (NCATS), National Institute of Health (NIH), Rockville, Maryland Chikungunya virus (CHIKV) is a mosquito-borne RNA virus that has emerged as one of the most important global arboviral threats in the last decade. Although the first CHIKV vaccine has recently been FDA approved for use in healthy adults at increased risk, to date, there are no available antiviral drugs for CHIKV infection. CHIKV nsP2 protease plays a crucial role in the processing of the viral polypeptide precursor to release enzymes required for viral replication, thus making it a promising drug target for antiviral discovery. Here, we established a high-throughput pipeline to identify small molecule inhibitors of nsP2 proteolytic activity. The pipeline is composed of a suite of 1,536-well in vitro assays to support quantitative high-throughput (qHTS) screening campaigns. Specifically, we developed a fluorescence resonance energy transfer (FRET)-based assay using a fluorogenic peptide substrate encompassing an endogenous cleavage site and purified recombinant protease domain (nsP2pro). Using this assay, we interrogated ~37,000 small molecules, including those in drug repurposing libraries as well as chemically diverse and medicinal chemistry-friendly compounds. Hits were selected for follow-up validation against full-length nsP2 and an additional peptide. FRET-based 1,536-well assays for papain, hepatitis C virus NS3-4A, and human furin proteases were implemented to characterize compound selectivity. […] Novel compounds were identified to be potential nsP2 inhibitors and molecular docking analyses were performed to explain the binding mode of selected hits. In vitro antiviral activity was evaluated for a subset of compounds using a high-throughput CHIKV infection assay. To our knowledge, the pipeline presented here is unprecedented for CHIKV antiviral discovery research.
# PROTOCOL TABLE (as described by Inglese J, Shamu CE and Guy RK. 2007) SEQUENCE No. (e.g., 1, 2, 3, etc.); […] (e.g., Cells, Incubation, Reagent, etc.); VALUE; DESCRIPTION. 1; Control / Compound; 20 nL; Echo 655 acoustic dispenser, Greiner 1536-well solid bottom black plate. 2; Enzyme; 4 uL; BioRAPTR FRD liquid dispenser (Beckman Coulter). 3; Incubation; 15 min; room temperature. 4; Reagent; 4 uL; 2.5 uM Peptide 2 substrate. 5; Incubation; 1 hr; room temperature. 6; Detection; Fluorescence; WiewLux microplate reader (PerkinElmer), 525 nm excitation, 598/25 nm emission. NOTES (numbers refer to sequence numbers above). 1. Briefly, 20 nL DMSO, positive control ZnAc (20nM final concentration), and test compounds were transferred into a 1,536-well solid bottom black plate (789176-F, Greiner One) via Echo 655 acoustic dispenser (Beckman Coulter). For primary screens, compounds were tested at 7 concentrations, 1:3 dilution points ranging from 25 uM to 34 nM. Follow-up confirmatory screens were carried out at 11 concentrations, 1:3 dilution points from 25 uM to 0.42 nM. 2. Four uL nsP2pro enzyme mix (150 nM final concentration) in 10 mM Tris-HCl pH 8.0 with 0.01% Tween 20 assay buffer was dispensed into the plate using a BioRAPTR FRD liquid dispenser (Beckman Coulter). 3. The plate was incubated at room temperature (protected from light) for 15 min 4. Four microliter of peptide 2 substrate (2.5 uM final concentration) in assay buffer was added to the plate. 5. After 1 hour, plates were immediately read on a ViewLux high-throughput CCD imager (Exposure = 10 sec, Gain = High, Speed = Slow, Binning = 2X). The above assay was also incorporated in the NCATS HTS facility41, which allowed for robotic liquid and compound dispensing, microplate handling, and fluorescence reading.. REFERENCE: Inglese J, Shamu CE and Guy RK, Reporting data from high throughput screening of small molecule libraries, Nature Chemical Biology, 2007, 3(8): 438-441. doi.org/10.1038/nchembio0807-438.
# On the % scale 0 is the no-effect control and ±100 the full control effect; potency means the concentration at half of the fitted maximal effect.
SMILES,"activity change, negative = inhibition",outcome,Potency
COc1ccc(Cc2nc3ccc(C(=O)NCc4ccccc4Cl)cc3o2)cc1,-15.7%,–,–
Cc1ccc(NC(=O)CSc2nc3c(c(=O)[nH]2)CN(Cc2ccc4c(c2)OCO4)CC3)cc1C,-21.7%,–,–
O=C(Cn1nc2c(cc1=O)CCCCC2)NC1CCN(C(=O)c2cc3ccccc3[nH]2)CC1,4.65%,–,–
CCOCCCNC(=O)c1cc2c(=O)n3ccccc3nc2s1,-12%,–,–
O=C(N[C@@H]1CCOC[C@H]1OCCO)c1ccc2c(c1)ncn2CCO,-3.4%,–,–
CCC(CC)[C@H](NC(C)=O)[C@@H]1[C@H](O)[C@@H](C(=O)O)C[C@H]1N=C(N)N,-4.24% [at 0.199 µM],–,–
O=C(Nc1ncc(Cc2ccc(C(F)(F)F)cc2)s1)c1cnc(-c2ccccc2)o1,-4.65%,–,–
Cc1cnn(CCC(=O)N2CCC3(CCNCC3)CC2)c1,-10.6%,–,–
Cc1ccc(C(=O)NC2CCN(C#N)CC2)cc1,-7.02%,–,–
O=C(CSc1ncc(CO)n1Cc1ccc(Cl)cc1)NCc1ccc(F)cc1,-6.18%,–,–
COc1cc(C(CC(=O)NCCC(C)C)N2Cc3ccccc3C2=O)cc(OC)c1OC (stereo not given),-20.7%,–,–
CCOC(=O)C1CCCN(CC(=O)Nc2cc(C)c3c(=O)oc4ccccc4c3n2)C1 (stereo not given),-8%,–,–
CCOc1ccc(CCNC(=O)c2cc3ccccc3n2Cc2cccc(C)c2)cc1OCC,-6.04%,–,–
C=CC1C(OC2OC(CO)C(O)C(O)C2O)OC=C(C(=O)OC)C1CC1CC(=O)CC(CCc2ccc(O)cc2)O1 (stereo not given),7.34% [at 10 µM],–,–
CCOc1ccc(CNC(=O)c2ccc3nc(CC)c(CC)nc3c2)cc1OC,-2.04%,–,–
COc1ccc(Cc2ncc3c(n2)CN(C(=O)c2ccc(OC)c(O)c2)C3)cc1,4.72%,–,–
C[C@@H]1O[C@@H](O[C@@H]2[C@@H](O)[C@H](O[C@@H]3[C@@H](O)[C@@H](O)[C@H](O[C@H]4[C@H](OC(=O)[C@]56CCC(C)(C)C[C@H]5C5=CCC7[C@@]8(C)C[C@H](O)[C@H](O[C@@H]9O[C@@H](C)[C@H](O)[C@@H](O)[C@H]9O)[C@@](C)(CO)C8CC[C@@]7(C)[C@]5(C)C[C@H]6O)O[C@H](C)[C@H](O)[C@@H]4O)O[C@H]3C)OC[C@H]2O)[C@H](O)[C@H](O)[C@H]1O (stereo not given in full),10.2% [at 5.1 µM],–,–
COc1ccc(C2=Nn3c(nnc3-c3ccccc3OC)SC2)cc1OC1CCCC1,–,inactive,–
O=C(c1nc(-c2ccsc2)c2cnccn12)N1CCCC1,-15.1% [at 39.2 µM],–,–
CC(C)(C)c1cc(C(=O)O)c(NC(=O)Nc2ccc3[nH]ncc3c2)s1,3.33%,–,–
Cc1nn(Cc2ccccc2)c(C)c1[C@@H]1C=C[C@@H](NC(=O)NC(C)C)C1,–,–,14.1 µM (active)
COCc1nc(C2CC(N)C2)cc(N2CCC(Cn3cccn3)CC2)n1 (stereo not given),–,inactive,–
O=S(=O)(c1ccc2c(c1)OCCCO2)N1CCN(S(=O)(=O)c2c(F)cccc2F)CC1,-1.31%,–,–
CC(=O)c1ccc(NS(=O)(=O)c2ccc(-c3cc(C)no3)s2)cc1,-10.1%,–,–
COc1ccc(-c2ccccc2C(=O)NCC#N)nn1,–,inactive,–
